PubChem BioAssay (NCI)
The panel holds about 83,000 compounds, 20% with a hit somewhere; the sample as a whole holds those more often.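 Plates (96-well) were seeded with cells, treated with compound at one concentration, and incubated for 48 hours before percent growth was determined.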 The source made the active and inactive calls. Rule for the calls: active = growth percent below 10; inactive = the rest.

Key:
Experiment in all cases: NCI-60 one-dose screen, 48 h (100 = growth as untreated, 0 = no growth, -100 = all killed)
Settings in all cases: 10 µM unless noted
[1] = test system: SK-MEL-2 melanoma
[2] = test system: SN12C renal
[3] = test system: UO-31 renal
[4] = test system: TK-10 renal
[5] = test system: ACHN renal
[6] = test system: CAKI-1 renal
[7] = test system: A498 renal
[8] = test system: CCRF-CEM leukemia
[9] = test system: MOLT-4 leukemia
[10] = test system: SR leukemia
[11] = test system: RPMI-8226 leukemia
[12] = test system: OVCAR-8 ovarian
[13] = test system: OVCAR-5 ovarian
[14] = test system: OVCAR-4 ovarian
[15] = test system: SK-OV-3 ovarian
[16] = test system: IGROV1 ovarian
[17] = test system: OVCAR-3 ovarian
[18] = test system: HS 578T breast
[19] = test system: NCI/ADR-RES ovarian

Measured: growth

COc1ccc(-c2c(C)noc2-c2ccc(O)cc2O)cc1
inactive: [1] 101% | [2] 85.7% | [3] 87.3% | [4] 99.8% | [5] 90.3% | [6] 95.8% | [7] 88% | [8] 71.7% | [9] 59.1% | [10] 31.1% | [11] 50.7% | [12] 99.9% | [13] 112% | [14] 76.4% | [15] 94.1% | [16] 87% | [17] 80.5% | [18] 106% | [19] 94.6%

O=C(Nc1ccc(F)cc1)Nc1ccc(CCO)cc1
inactive: [1] 112% | [2] 101% | [3] 94.1% | [4] 112% | [5] 110% | [6] 103% | [7] 85.9% | [8] 107% | [9] 102% | [10] 103% | [11] 108% | [12] 104% | [13] 114% | [14] 97.6% | [15] 113% | [16] 99.9% | [17] 117% | [18] 106% | [19] 108%

c1c2c(cc3c1OCO3)Cc1cc3c(cc1Cc1cc4c(cc1C2)OCO4)OCO3
inactive: [1] 115% | [2] 98.5% | [3] 95.7% | [4] 116% | [5] 101% | [6] 89.9% | [7] 107% | [8] 112% | [9] 116% | [10] 91.9% | [11] 111% | [12] 101% | [13] 102% | [14] 98.3% | [15] 101% | [16] 104% | [17] 123% | [18] 104% | [19] 113%

COC(=O)C12C3C(=O)N(c4ccc(OC)cc4)C(=O)C3C(c3cn(-c4ccccc4)nc3C)N1[C@H](c1cn(-c3ccccc3)nc1C)[C@@H]1C(=O)N(c3ccc(OC)cc3)C(=O)[C@@H]12 (some centres not stated)
inactive: [1] 107% | [2] 104% | [3] 97.1% | [4] 96.5% | [5] 101% | [6] 91.7% | [7] 89.4% | [8] 104% | [9] 81.8% | [10] 91% | [11] 106% | [12] 99% | [13] 103% | [14] 108% | [15] 101% | [17] 104% | [18] 106% | [19] 97.4%

NC(CC(=O)O)C(=O)OCc1ccccc1 (configuration not stated)
inactive: [1] 94.8% | [2] 105% | [3] 71.8% | [4] 122% | [5] 97.1% | [6] 79.9% | [7] 85.4% | [8] 108% | [9] 103% | [10] 107% | [11] 98.7% | [12] 101% | [13] 101% | [14] 89.6% | [15] 82.9% | [17] 110% | [18] 101% | [19] 101%

COc1cc(C2CC(=O)c3c(C)nn(-c4nc5ccccc5[nH]4)c3C2)cc(OC)c1OC (configuration not stated)
active: [14] -35.4%
inactive: [1] 91.2% | [2] 75.9% | [3] 91.1% | [4] 45.3% | [5] 59.1% | [6] 101% | [7] 56.5% | [8] 104% | [9] 102% | [10] 87.7% | [11] 92.1% | [12] 25.7% | [13] 90.4% | [15] 17.9% | [17] 67.2% | [18] 43.1% | [19] 64.9%

COc1cc(C2C(C(=O)c3cccs3)=C(O)C(=O)N2CCN2CCOCC2)cc(OC)c1OC (configuration not stated)
inactive: [1] 102% | [2] 104% | [3] 97.3% | [4] 99.2% | [5] 102% | [6] 101% | [7] 84.8% | [8] 120% | [9] 129% | [10] 111% | [11] 108% | [12] 113% | [13] 108% | [14] 110% | [15] 109% | [16] 100% | [17] 102% | [18] 112% | [19] 107%

CNC(=S)N/N=C/CSC/C=N/NC(=S)NC
inactive: [1] 98.7% | [2] 104% | [3] 71.7% | [4] 103% | [5] 99.6% | [6] 98.7% | [7] 110% | [8] 20.4% | [9] 48.7% | [11] 63.7% | [13] 89.8% | [14] 76.1% | [15] 80.5% | [17] 32.3% | [18] 107% | [19] 97.9%
active: [10] 6.29% | [16] 9.24%

Cc1cc(Nc2nc(N3CCNCC3)nc3ccccc23)n[nH]1
inactive: [1] 53.6% | [2] 76.1% | [3] 64.3% | [4] 60.5% | [5] 41.5% | [6] 20.1% | [7] 45.3% | [8] 108% | [9] 101% | [10] 92.6% | [11] 117% | [12] 115% | [13] 89.6% | [14] 96.2% | [15] 27% | [17] 100% | [18] 65.2% | [19] 107%

CCCCCC(=O)N(CCCC)CCCC
inactive: [1] 124% | [2] 96.3% | [3] 78.5% | [4] 109% | [5] 101% | [6] 92% | [7] 127% | [8] 99.1% | [9] 105% | [10] 95.5% | [11] 93.8% | [12] 102% | [13] 103% | [14] 84.6% | [15] 93.7% | [17] 120% | [18] 109% | [19] 111%

Cc1ccc2c(NCCCN(C)C)c3c(C)nn(C)c3nc2c1
active: [10] 5.55% | [12] -5.26%
inactive: [1] 44% | [2] 42.9% | [3] 26.5% | [4] 28.4% | [5] 27.2% | [6] 14.5% | [7] 28.3% | [8] 31.7% | [9] 10.7% | [11] 27.8% | [13] 39.3% | [14] 28.7% | [15] 39.2% | [16] 29.2% | [17] 49.3% | [18] 74.1% | [19] 45.3%

CCOC(=O)c1nc(Nc2cc(C)[nH]n2)c2ccccc2n1
inactive: [1] 89.4% | [2] 97% | [3] 76.7% | [4] 77.3% | [5] 73.4% | [6] 37.7% | [7] 62.4% | [8] 96.9% | [9] 102% | [10] 81.1% | [11] 114% | [12] 111% | [13] 103% | [14] 82.5% | [15] 75.8% | [16] 76.2% | [17] 97.7% | [18] 71.4% | [19] 114%

O=C(N/N=C/c1ccc(O)cc1O)c1cccnc1
inactive: [1] 55.6% | [2] 57.2% | [3] 22.2% | [4] 39.4% | [5] 30.1% | [6] 13.4% | [7] 92% | [11] 44.6% | [13] 77.6% | [14] 32.6% | [15] 46.8% | [16] 44.3% | [17] 19.8% | [18] 71.6% | [19] 19.1%
active: [8] 5.78% | [9] 3.3% | [10] -6.2% | [12] -8.42%

C#Cc1nc(Nc2cc(C)[nH]n2)c2ccccc2n1
active: [1] -53.2% | [2] -31.6% | [3] -36.1% | [4] -21.3% | [5] -42.4% | [6] -70% | [7] -93.6% | [8] 2.05% | [9] -19.8% | [10] 3.84% | [11] -16.5% | [12] -19.2% | [13] -28.5% | [14] -55.2% | [16] -62.7% | [17] -71% | [18] -1.95% | [19] 9.77%
inactive: [15] 21.1%

CCCCCCCCCCCCN1CCCC(C)C1 (configuration not stated)
inactive: [1] 89.6% | [2] 95.9% | [3] 60.8% | [4] 87.9% | [5] 85.4% | [6] 68.7% | [7] 104% | [8] 44.7% | [9] 63.9% | [11] 64.1% | [13] 88.2% | [14] 68% | [15] 88.3% | [16] 82.4% | [17] 93.3% | [18] 99.8% | [19] 88.2%
active: [10] -13.9%

COc1ccc(-c2cc(/C=C3\C(=O)Nc4ccc(Cl)cc43)[nH]n2)cc1
inactive: [1] 51.2% | [2] 63.1% | [3] 64.4% | [4] 86.9% | [5] 56.7% | [6] 65.8% | [7] 65.7% | [8] 35.5% | [9] 25.1% | [10] 10.6% | [11] 61.6% | [12] 67.5% | [13] 92.5% | [14] 101% | [15] 60% | [16] 17.7% | [17] 31.6% | [18] 68.6% | [19] 34.2%
